Test results from PubChem BioAssay (NCI).
The panel holds about 83,000 compounds, 20% with a hit somewhere; the sample as a whole holds those more often.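 The endpoint reported here, percent growth, reads 100 for growth as untreated, 0 for no net growth and -100 for all cells dead.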 Active and inactive are the calls of the source. The calls were made as follows: active = growth percent below 10; inactive = the rest.

Legend:
Test in all cases: NCI-60 one-dose screen, 48 h (100 = growth as untreated, 0 = no growth, -100 = all killed)
Conditions in all cases: 10 µM unless noted
[1] = system: DU-145 prostate
[2] = system: K-562 leukemia
[3] = system: MALME-3M melanoma
[4] = system: MDA-MB-231 breast
[5] = system: RXF 393 renal
[6] = system: SF-268 CNS
[7] = system: SF-295 CNS
[8] = system: SF-539 CNS
[9] = system: UACC-257 melanoma
[10] = system: M14 melanoma

Measured: growth

CCN1CCN(Cc2ccc(Cc3ncc(F)c(-c4cc(F)c5nc(C)n(C(C)C)c5c4)n3)nc2)CC1
inactive: [1] 60.4% | [3] 65.9% | [4] 53.4% | [6] 54.4% | [7] 64.9% | [8] 59.8% | [9] 52.8% | [10] 45.2%
active: [2] -29.2% | [5] -28.2%

Cc1oc2c(C(=O)N/N=C\c3ccc(O)cc3O)c[nH]c2c1C
active: [1] -33.5% | [3] 5.32% | [6] 7.45% | [8] 9.86% | [10] -13.8%
inactive: [2] 11.2% | [4] 30.3% | [5] 39.3% | [7] 12.3% | [9] 17.8%

COc1cc2c(Oc3ccc(NC(=O)C4(C(=O)Nc5ccc(F)cc5)CC4)cc3F)ccnc2cc1OCCCN1CCOCC1
inactive: [1] 16.4% | [6] 11.6%
active: [2] -12.1% | [3] -71.6% | [4] -60.3% | [5] -94.5% | [7] -82.9% | [8] -90.5% | [9] -85.3% | [10] -65.9%

NC(=O)Nc1cc(-c2cccc(F)c2)sc1C(=O)N[C@H]1CCCNC1
active: [1] -8.14% | [2] 2.46% | [3] 0.0893% | [4] -8.48% | [5] -89.1% | [6] -9.94% | [7] 3.74% | [8] -77.5% | [9] 5.95% | [10] -13.8%

Cc1[nH]c(/C=C2\C(=O)Nc3ccc(F)cc32)c(C)c1C(=O)NC[C@H](O)CN1CCOCC1
inactive: [1] 31.3% | [2] 24% | [4] 29.8% | [6] 40.9% | [7] 64% | [8] 28% | [9] 42.3%
active: [3] -7.48% | [5] -17.1% | [10] 7.61%

COc1ccc2c(OCc3nnc4ccc(-c5ccccc5)nn34)ccnc2c1
active: [5] -13.9% [2.5 µM]
inactive: [1] 109% [2.5 µM] | [2] 93.1% [2.5 µM] | [3] 97.8% [2.5 µM] | [4] 106% [2.5 µM] | [6] 109% [2.5 µM] | [7] 63.4% [2.5 µM] | [8] 95.1% [2.5 µM] | [9] 120% [2.5 µM] | [10] 104% [2.5 µM]

CC(=O)C1=C(C)NC(SCc2nnc(-c3ccc(C)cc3)o2)=NC1c1ccc(F)cc1 (stereo not given)
inactive: [1] 107% | [2] 100% | [3] 98% | [4] 93.6% | [5] 103% | [6] 111% | [7] 108% | [8] 93.4% | [9] 111% | [10] 96%

CCN(CC)CCOc1ccc(/C(=C(\C)c2ccc(Cl)cc2)c2ccc(Cl)cc2)cc1
inactive: [1] 97.2% | [3] 87.2% | [4] 84.3% | [5] 51.2% | [6] 80.7% | [7] 65.2% | [8] 67% | [9] 96.1% | [10] 71%
active: [2] 7.09%

COc1cc2ncnc(Nc3ccc(O)cc3)c2cc1OC
inactive: [1] 61.3% | [2] 73% | [3] 102% | [4] 88.8% | [5] 82.3% | [6] 86.6% | [7] 98.8% | [8] 73.4% | [9] 63.7% | [10] 79.7%

Nc1c(Cl)cccc1[N+](=O)[O-]
inactive: [1] 111% | [2] 101% | [3] 96.7% | [4] 99.3% | [5] 115% | [6] 105% | [7] 107% | [8] 108% | [9] 108% | [10] 108%

COC[C@@H](C)n1c(C2CCOCC2)nc2c1C1C=C(OC)C(c3c(C)noc3C)=CC1N=C2 (stereo not given in full)
inactive: [1] 65.5% | [2] 33.6% | [3] 41.2% | [4] 25% | [5] 55.9% | [6] 62.4% | [7] 45.4% | [8] 34.5% | [9] 41.4% | [10] 42.4%

Cc1csc(-c2nnc(Nc3ccc(Oc4ncccc4-c4ccnc(N)n4)cc3)c3ccccc23)c1
active: [5] 8.98%
inactive: [1] 55.8% | [2] 40% | [3] 18.6% | [4] 37.7% | [6] 58.3% | [7] 60.2% | [8] 41.1% | [9] 20.8% | [10] 15.4%

C=CC(=O)Nc1cccc(Oc2nc(Nc3ccc(N4CCN(C)CC4)cc3)nc3ccsc23)c1
active: [1] -48.4% | [2] -25.6% | [3] -84.2% | [4] -58% | [5] -83.9% | [6] 3.11% | [8] -92.9% | [9] -80.8% | [10] -81%
inactive: [7] 23.9%

COc1cc2nc(Nc3cccc(Cl)c3)nc(N)c2cc1OC
inactive: [1] 32.3% | [2] 24% | [3] 107% | [4] 60.3% | [5] 45.4% | [6] 77.1% | [7] 108% | [8] 90.3% | [9] 90.3% | [10] 78.4%

O=C(O)C1(Cc2cccc(Nc3nccs3)n2)CCC(Oc2cccc(Cl)c2F)CC1 (stereo not given)
inactive: [1] 70.2% | [2] 33.9% | [3] 77.5% | [4] 77.5% | [5] 82.1% | [6] 61.6% | [7] 71.5% | [8] 89.2% | [9] 49.6% | [10] 58%

Cn1ncc(Cl)c1-c1cc(C(=O)N[C@H](CN)Cc2cccc(F)c2)sc1Cl
inactive: [1] 44.4% | [6] 27%
active: [2] -21.1% | [3] -73.8% | [4] -9.49% | [5] -36.5% | [7] -12.5% | [8] -31.5% | [9] -87.7% | [10] -54.8%

COc1ncc(-c2ccc3nccc(-c4ccnnc4)c3c2)cc1NS(=O)(=O)c1ccc(F)cc1F
inactive: [1] 10.8%
active: [2] 3.76% | [3] -34.2% | [4] 5.98% | [5] -58.5% | [6] 6.46% | [7] -27.3% | [8] -47.2% | [9] -36.2% | [10] -7.62%

O=C(O)c1ccc(Nc2ncc3c(n2)-c2ccc(Cl)cc2C(c2c(F)cccc2F)=NC3)cc1
inactive: [1] 72.1% | [2] 23.3% | [3] 76.5% | [4] 51.7% | [5] 43.8% | [6] 52.6% | [7] 39.3% | [8] 59.4% | [9] 46.4% | [10] 57.5%

O=c1sn(-c2cccc3ccccc23)c(=O)n1Cc1ccccc1
active: [2] 9.59%
inactive: [1] 108% | [3] 96.5% | [4] 101% | [5] 99.3% | [6] 105% | [7] 105% | [8] 114% | [9] 89.2% | [10] 89.8%

C#Cc1cccc(Nc2ncnc3cc(OCCOC)c(OCCOC)cc23)c1
inactive: [1] 35.8% | [2] 51.3% | [3] 67.6% | [4] 67% | [5] 46.1% | [6] 62.9% | [7] 84.9% | [8] 81.1% | [9] 85.7% | [10] 48.5%

CO[C@@H](C(=O)N1Cc2[nH]nc(NC(=O)c3ccc(N4CCN(C)CC4)cc3)c2C1)c1ccccc1
active: [2] 6.59% | [4] 9.92% | [5] -36.4% | [6] 1.17% | [8] -4.34%
inactive: [1] 17.6% | [3] 48.6% | [7] 31.7% | [9] 14.2% | [10] 35.8%

Cc1cc(C(=O)Nc2cc(Oc3ccc4nc(NC(=O)C5CC5)cn4n3)ccc2C)n(C)n1
inactive: [1] 54.3% | [4] 21.9% | [6] 40.9% | [7] 52.5%
active: [2] 7.79% | [3] -5.45% | [5] -15.1% | [8] 3.9% | [9] -29% | [10] -8.27%

Clc1ccc(Nc2nccc(Nc3ccc4[nH]ncc4c3)n2)cc1
active: [2] -7.92%
inactive: [1] 49.8% | [3] 87.5% | [4] 68.8% | [5] 35.1% | [6] 60.4% | [7] 70.9% | [8] 75.8% | [9] 87.6% | [10] 43.8%

Nc1nc(Nc2ccccc2)c(C=Nc2ccccc2)c(=O)[nH]1
inactive: [1] 103% | [2] 90.4% | [3] 103% | [4] 104% | [5] 91.7% | [6] 94% | [7] 95.5% | [8] 85.5% | [9] 93.6% | [10] 91.5%

COc1cc(Nc2c(C#N)cnc3cc(OCCCN4CCN(C)CC4)c(OC)cc23)c(Cl)cc1Cl
active: [3] 1.06% | [9] -8.01%
inactive: [1] 46% | [2] 22.7% | [4] 62.3% | [5] 59% | [6] 70.5% | [7] 83.7% | [8] 94.4% | [10] 13%

COC(=O)[C@@H](OC)[C@@H]1Cc2cc3cc(OC4CC(OC5CC(O)C(O)C(C)O5)C(O)C(C)O4)c(C)c(O)c3c(O)c2C(=O)[C@H]1OC1CC(OC2CC(OC3CC(C)(O)C(O)C(C)O3)C(O)C(C)O2)C(O)C(C)O1 (stereo not given in full)
inactive: [1] 10.2%
active: [2] 4.16% | [3] -58% | [4] -8.44% | [5] -73% | [6] 3.86% | [7] -10.6% | [8] -41.6% | [9] -11.2% | [10] -71.5%
